Reference: PubChem BioAssay (NCATS)
Calls of active or inactive are those of the source. Entries that show only a call come without a potency. The call rests on the fitted dose curve; in most records, active means well fitted curve in the direction sought with a large enough effect; inconclusive means small, poorly fitted or top-dose-only effect, or another doubt; inactive means no such curve, though single readings can be large or run the other way.

The molecules below were run against Hexokinase-4 (Homo sapiens) + Glucokinase regulatory protein (Homo sapiens) (UniProt P35557+Q14397) (assay: qHTS assay for inhibitors of recombinant human GCK-GKRP interaction: Diaphorase-coupled assay (AID 743205)). Details: G6PDH/diaphorase resorufin fluorescence; series mostly up to 57.5 µM.
Chain of Hexokinase-4 (Homo sapiens) + Glucokinase regulatory protein (Homo sapiens) (P35557 whole entry, looked up): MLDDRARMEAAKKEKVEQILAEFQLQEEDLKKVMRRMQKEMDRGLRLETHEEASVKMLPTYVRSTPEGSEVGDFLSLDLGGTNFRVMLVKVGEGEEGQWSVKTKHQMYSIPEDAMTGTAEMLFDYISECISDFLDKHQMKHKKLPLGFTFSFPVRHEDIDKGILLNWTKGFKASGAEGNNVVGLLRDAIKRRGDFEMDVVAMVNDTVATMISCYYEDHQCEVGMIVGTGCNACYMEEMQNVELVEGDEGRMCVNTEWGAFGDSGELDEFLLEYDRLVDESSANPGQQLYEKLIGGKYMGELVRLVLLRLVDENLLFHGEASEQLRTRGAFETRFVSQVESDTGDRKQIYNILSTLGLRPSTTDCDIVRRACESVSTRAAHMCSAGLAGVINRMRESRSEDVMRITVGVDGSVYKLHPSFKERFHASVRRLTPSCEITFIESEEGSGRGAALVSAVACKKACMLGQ
Chain of Hexokinase-4 (Homo sapiens) + Glucokinase regulatory protein (Homo sapiens) (Q14397 whole entry, looked up): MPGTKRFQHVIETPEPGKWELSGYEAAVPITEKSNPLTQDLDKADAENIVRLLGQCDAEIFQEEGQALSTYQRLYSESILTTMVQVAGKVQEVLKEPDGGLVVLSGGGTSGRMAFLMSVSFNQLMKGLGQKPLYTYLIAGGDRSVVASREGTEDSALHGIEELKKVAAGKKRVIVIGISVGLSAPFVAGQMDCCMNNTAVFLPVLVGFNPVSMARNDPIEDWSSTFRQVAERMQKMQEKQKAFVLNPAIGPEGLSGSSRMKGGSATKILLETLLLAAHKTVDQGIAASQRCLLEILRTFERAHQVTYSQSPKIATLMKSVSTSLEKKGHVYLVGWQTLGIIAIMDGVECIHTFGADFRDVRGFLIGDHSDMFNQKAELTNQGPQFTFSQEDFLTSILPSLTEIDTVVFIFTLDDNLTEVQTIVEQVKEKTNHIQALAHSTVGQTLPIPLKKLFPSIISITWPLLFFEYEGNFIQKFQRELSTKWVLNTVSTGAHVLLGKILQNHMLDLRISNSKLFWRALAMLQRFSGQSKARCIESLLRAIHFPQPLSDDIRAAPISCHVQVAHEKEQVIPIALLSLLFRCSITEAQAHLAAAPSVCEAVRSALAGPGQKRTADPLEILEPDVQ
Excerpt: Glucokinase (GCK) is a glucose sensor in hepatocytes and pancreatic beta-cells. Hepatic GCK is regulated by glucokinase regulatory protein (GKRP), which is predominantly localized to the liver. GKRP binds to GCK inhibiting its activity in the fasting state while in the presence of glucose the GKRP is displaced. There is an additional layer of regulation by fructose 1-phosphate and fructose 6-phosphate, which inhibit and enhance the GCK-GKRP interaction, respectively. GCK plays a role in glucose homeostasis and there is an interest in the development of strategies to activate GCK to lower blood glucose levels in type 2 diabetes. To date the majority of effort has focused on direct activation of GCK and the assays developed herein look to activate GCK by inhibiting its binding to GKRP. A compound that inhibits the interaction of GCK with GKRP could be important for the treatment of diabetes and can also be used as a tool compound to further elucidate GCK-GKRP biology. To that end, we have developed a sensitive HTS biochemical assay where in GCK activity is coupled to G6PDH and Diaphorase to interrogate the GCK-GKRP interaction. This assay was screened against a small compound library to look for modulators of activity.
2 uL of substrate (columns 1-48) are dispensed into Greiner, black solid-bottom 1536-well assay plates. Compounds (23 nL) are then transferred via Kalypsys pin tool equipped with 1536-pin array (10 nL slotted pins, V&P Scientific, San Diego, CA). The library compounds are in columns 5-48 and columns 1-4 serve as controls with DMSO in columns 1 and 3 and 26 mM 1:1.5 fold serial of gluckokinase activator (GKA-EMD) in column 2 and 26 mM of the glucokinase activator (GKA-EMD) in column 4. Following addition of compound and a 20 minute incubation, 1 uL of enzyme mix (GST-GCK, FLAG-GKRP and diaphorase) is added to columns 1, 2, 4-48 and 1 uL of no enzyme mix (FLAG-GKRP and diaphorase) is added to column 3 and the fluorescent product resorufin generated from resazurin was monitored on a Viewlux (PerkinElmer, Shelton, CT, USA) with excitation at 525 nm and emission at 590 nm in kinetic mode where the plate was read every minute for 30 minutes. The final concentration of reagents in the reaction are 25 mM Hepes pH 7.6, 25 mM KCl, 2 mM MgCl2, 1.4 mM 2-mercaptoethanol, 0.025% BSA, 0.01% Tween-20, 0.15 mM NADP+, 5 mM glucose, 0.4 mM ATP, 4 U/ml G6PDH, 0.1 mM resazurin, 10 nM GST-GCK, 10 nM FLAG-GKRP, diaphorase (0.1 mg/mL). Data are normalized to DMSO-treated control columns with (maximum signal) and without (minimum signal) enzyme.

Row | SMILES | Potency
1 | CN(Cc1cnc2nc(N)nc(N)c2n1)c1ccc(C(=O)N[C@@H](CCC(=O)O)C(=O)O)cc1 | inactive
2 | Nc1c2c(nc3ccccc13)CCCC2 | inactive
3 | N[C@@H](Cc1c[nH]c2ccc(O)cc12)C(=O)O | inactive
4 | Clc1ccccc1C(c1ccccc1)(c1ccccc1)n1ccnc1 | inactive
5 | Nc1nc2c(ncn2COC(CO)CO)c(=O)[nH]1 | inactive
6 | NC(CO)C(=O)NNCc1ccc(O)c(O)c1O (stereo not given) | inactive
7 | CN(C)CCCN1c2ccccc2CCc2ccc(Cl)cc21 | inactive
8 | CC(C)NCC(O)c1ccc(O)c(O)c1 (stereo not given) | inactive
9 | COc1ccccc1OCC(O)CN1CCN(CC(=O)Nc2c(C)cccc2C)CC1 (stereo not given) | inactive
10 | CC(C)NCC(O)COc1ccc(CCOCC2CC2)cc1 (stereo not given) | inactive
11 | Clc1ccc2c(c1)C(N1CCNCC1)=Nc1ccccc1O2 | inactive
12 | CN1C2CCC1CC(OC(=O)C(CO)c1ccccc1)C2 (stereo not given) | inactive
13 | COc1cc2c(c(OC)c1OC)-c1ccc(OC)c(=O)cc1[C@@H](NC(C)=O)CC2 | inactive
14 | COc1ccc2c(c1)c(CC(=O)O)c(C)n2C(=O)c1ccc(Cl)cc1 | inactive
15 | O=C1Cc2cc(CCN3CCN(c4nsc5ccccc45)CC3)c(Cl)cc2N1 | inactive
16 | O=c1[nH]cc(F)c(=O)[nH]1 | inactive
17 | NCCc1cnc[nH]1 | inactive
18 | CN1CCC(=C2c3ccccc3C=Cc3ccccc32)CC1 | inactive
19 | Cn1cnc2c1c(=O)[nH]c(=O)n2C | inactive
20 | COC(=O)Nc1nc2ccc(C(=O)c3cccs3)cc2[nH]1 | inactive

Row | SMILES | Potency
21 | CC(COc1ccccc1)N(CCCl)Cc1ccccc1 (stereo not given) | inactive
22 | O=C(Nc1ccc([N+](=O)[O-])cc1Cl)c1cc(Cl)ccc1O | inactive
23 | COc1ccc(CCN(C)CCCC(C#N)(c2ccc(OC)c(OC)c2)C(C)C)cc1OC (stereo not given) | inactive
24 | Cc1cc(C(C)(C)C)c(O)c(C)c1CC1=NCCN1 | inactive
25 | Cn1c(=O)c2c(ncn2C)n(C)c1=O | inactive
26 | NS(=O)(=O)c1cc2c(cc1Cl)NCNS2(=O)=O | inactive
27 | COc1cc2nc(N(C)CCCNC(=O)C3CCCO3)nc(N)c2cc1OC (stereo not given) | inactive
28 | NC12CC3CC(CC(C3)C1)C2 | inactive
29 | CN(C)CCOC(c1ccccc1)c1ccccc1 | inactive
30 | CCN1CCCC1CNC(=O)c1cc(S(=O)(=O)CC)c(N)cc1OC (stereo not given) | inactive
31 | CCC1(c2ccccc2)C(=O)NCNC1=O | inactive
32 | CN1CCN2c3ccccc3Cc3ccccc3C2C1 (stereo not given) | inactive
33 | CC(C)Cc1ccc(C(C)C(=O)O)cc1 (stereo not given) | inactive
34 | COc1nc(C)nc(Cl)c1NC1=NCCN1 | inactive
35 | NC(=O)OCC(COC(N)=O)c1ccccc1 | inactive
36 | Nc1ccn([C@H]2CC[C@@H](CO)O2)c(=O)n1 | inactive
37 | CC(CCc1ccc(O)cc1)NCCc1ccc(O)c(O)c1 (stereo not given) | inactive
38 | NCCS(=O)(=O)O | inactive
39 | NC(=O)NO | inactive
40 | COc1cc2nc(N3CCN(C(=O)C4COc5ccccc5O4)CC3)nc(N)c2cc1OC (stereo not given) | inactive
